The results in this text go back to PubChem BioAssay (NCATS).

Assay [1] concerns the target Mitogen-activated protein kinase 10 (Mus musculus) (UniProt Q61831). Briefly: JNK3 AlphaScreen Assay (AID 530).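 Note: kinase came from lysate of stimulated human HepG2 cells; signal reports phosphorylation of biotinylated GST-cJun 1-79 at Ser73 with 10 µM ATP; series mostly up to about 57 µM.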 An outline of the steps: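 JNK3 came from HepG2 lysates pre-activated with IL-1beta and TNF-alpha and phosphorylated biotinylated GST-cJun (1-79) at 10 uM ATP, pH 7.6, room temperature. Compounds were titrated. AlphaScreen signal used anti-phospho-cJun (Ser73) antibody.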
Background: In Alpha technology, singlet oxygen from a donor bead excites a nearby acceptor bead.

Assay [2] concerns the target 3',5'-cyclic-AMP phosphodiesterase 4B (Homo sapiens) (UniProt Q07343). Put plainly: qHTS Assay for Inhibitors of PDE-IV (AID 607; active = well fitted activation curve with a large enough effect in the main read-out, with a control signal flat, not every such curve was filed as active). The gist of the method:
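Cell-based read-out of cAMP via a modified cyclic nucleotide-gated channel and membrane potential dye (535/590 nm) in HEK293 cells expressing PDE4 endogenously. Compounds tested up to 22.9 uM final; 100 uM RO 20-1724 reference.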
(In general: In qHTS, concentration-response curves come from the screen itself.)

Records with an inconclusive call do not appear. The source made the active and inactive calls. Unless noted, calls come from the whole dose curve; as a rule, active = well fitted curve in either direction with a large enough effect (not every such curve was filed as active); inconclusive = small, poorly fitted or top-dose-only effect, or another doubt; inactive = flat fitted curve, though single readings scatter.

3',5'-cyclic-AMP phosphodiesterase 4B (Homo sapiens), sequence (Q07343 whole entry, looked up): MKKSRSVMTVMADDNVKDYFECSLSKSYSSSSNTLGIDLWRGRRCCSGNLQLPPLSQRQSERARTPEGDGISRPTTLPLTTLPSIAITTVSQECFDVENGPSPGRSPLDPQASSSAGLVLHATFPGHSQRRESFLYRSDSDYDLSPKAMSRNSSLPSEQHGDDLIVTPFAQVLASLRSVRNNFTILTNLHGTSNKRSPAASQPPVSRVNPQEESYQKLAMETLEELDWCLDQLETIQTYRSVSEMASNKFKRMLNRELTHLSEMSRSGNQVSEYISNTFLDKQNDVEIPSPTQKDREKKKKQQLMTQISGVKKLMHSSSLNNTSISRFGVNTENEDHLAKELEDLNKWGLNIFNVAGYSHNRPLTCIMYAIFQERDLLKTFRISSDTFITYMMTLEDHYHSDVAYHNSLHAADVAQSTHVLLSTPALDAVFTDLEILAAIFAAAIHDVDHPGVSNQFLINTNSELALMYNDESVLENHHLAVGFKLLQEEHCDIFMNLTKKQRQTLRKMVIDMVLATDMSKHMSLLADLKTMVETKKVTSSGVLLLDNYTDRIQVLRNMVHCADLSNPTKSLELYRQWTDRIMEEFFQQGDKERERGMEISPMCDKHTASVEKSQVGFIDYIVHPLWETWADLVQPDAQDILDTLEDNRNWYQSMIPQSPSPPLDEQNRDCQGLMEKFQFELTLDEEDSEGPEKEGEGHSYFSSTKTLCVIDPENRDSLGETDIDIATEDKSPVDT

In the case of `COC(=O)[C@@]1(Cc2ccc(F)cc2)[C@H]2c3cc(C(=O)N(C)C)n(Cc4cc(C)n(C)n4)c3C[C@H]2CN1C(=O)c1ccccc1`, the result in assay [1] and in assay [2] was inactive.

For `COC(=O)[C@@]1(Cc2ccc(F)cc2)[C@H]2c3cc(C(=O)N(C)C)n(CCc4ccccn4)c3C[C@H]2CN1C(=O)c1ccccc1`, the result in assay [1] and in assay [2] was inactive.

Turning to `COC(=O)[C@@]1(Cc2ccc(OC)cc2)[C@H]2c3cc(C(=O)N4CCCC4)n(Cc4cc(C)n(C)n4)c3C[C@H]2CN1C(=O)c1ccccc1`, the result in assay [1] and in assay [2] was inactive.

Regarding `COC(=O)[C@@]1(Cc2ccccc2)[C@H]2c3cc(C(=O)N(C)C)n(Cc4cc(F)c(F)c(F)c4)c3C[C@H]2CN1C(=O)c1ccccc1`, the result in assay [1] and in assay [2] was inactive.

Consider `Cc1ccc(CNC(=O)[C@H](C)[C@H]2C[C@]2(C)[C@H](NC(=O)OCc2ccccc2)c2ccccc2)c(F)c1F`, for which the outcome in assay [1] and in assay [2] was inactive.

Regarding `COC(=O)[C@@]1(Cc2ccc(OC)cc2)[C@H]2c3cc(C(=O)N4CCCC4)n(Cc4ccc(OC(F)(F)F)cc4)c3C[C@H]2CN1C(=O)c1ccccc1`, the compound was classed as inactive in assay [1] and in assay [2].

`COC(=O)Cn1c(C(=O)N(C)C)cc2c1C[C@H]1CN(C(=O)c3ccccc3)[C@@](Cc3ccc(OC)cc3)(C(=O)OC)[C@@H]21`: the compound was called inactive in assay [1] and in assay [2].

As for `COCCn1c(C(=O)N2CCCC2)cc2c1C[C@H]1CN(C(=O)c3ccccc3)[C@@](Cc3ccccc3)(C(=O)OC)[C@@H]21`, the call in assay [1] and in assay [2] was inactive.

With `COC(=O)[C@@H]1C[C@H]1[C@@H](NS(=O)(=O)c1ccccc1)c1ccccc1`, the call in assay [1] and in assay [2] was inactive.

With `COC(=O)[C@@]1(Cc2ccc(OC)cc2)[C@H]2c3cc(C(=O)N4CCCC4)n(C[C@H](O)CO)c3C[C@H]2CN1C(=O)c1ccccc1`, the call in assay [1] and in assay [2] was inactive.

Consider `COC(=O)[C@@]1(Cc2ccc(OC)cc2)[C@H]2c3cc(C(=O)N(C)C)n(C[C@H](O)CO)c3C[C@H]2CN1C(=O)c1ccccc1`, for which the outcome in assay [1] and in assay [2] was inactive.

`COC(=O)[C@@]1(Cc2ccc(OC)cc2)[C@H]2c3cc(C(=O)N4CCCC4)n(Cc4ccc(S(C)(=O)=O)cc4)c3C[C@H]2CN1C(=O)c1ccccc1`: the call in assay [1] and in assay [2] was inactive.

As to `COC(=O)[C@@]1(Cc2ccc(OC)cc2)[C@H]2c3cc(C(=O)N4CCCC4)n(Cc4cc(F)c(F)c(F)c4)c3C[C@H]2CN1C(=O)c1ccccc1`, the result in assay [1] and in assay [2] was inactive.

In the case of `COC(=O)[C@@]1(Cc2ccc(OC)cc2)[C@H]2c3cc(C(=O)N(C)C)n(CCc4ccc(O)c(OC)c4)c3C[C@H]2CN1C(=O)c1ccccc1`, the compound was called inactive in assay [1] and in assay [2].

As for `C/C(=C\C1CCCCC1)C(NC(=O)c1cccnc1)c1ccc(-c2ccccc2)cc1` (stereo not given), the compound was called inactive in assay [1] and in assay [2].

In the case of `COC(=O)[C@@H]1C[C@H]1[C@@H](N)c1ccccc1`, the compound was called inactive in assay [1] and in assay [2].

Consider `COC(=O)[C@@]1(Cc2ccccc2)[C@H]2c3cc(C(=O)N(C)C)n(CCF)c3C[C@H]2CN1C(=O)c1ccccc1`, for which the result in assay [1] and in assay [2] was inactive.

Consider `COC(=O)Cn1c(C(=O)N(C)C)cc2c1C[C@H]1CN(C(=O)c3ccccc3)[C@@](Cc3ccc(F)cc3)(C(=O)OC)[C@@H]21`, for which the outcome in assay [1] and in assay [2] was inactive.

Regarding `O=C(N[C@@H](c1ccccc1)[C@@H]1C[C@H]1C(=O)NCc1ccccc1)OCc1ccccc1`, the outcome in assay [1] and in assay [2] was inactive.

With `CCc1c2c(nc3ccccc13)OC(C)C2` (stereo not given), the compound was called inactive in assay [1] and in assay [2].

Regarding `C[C@@H](C(=O)NCc1ccc(C(F)(F)F)nc1)[C@H]1C[C@]1(C)[C@H](NC(=O)OCc1ccccc1)c1ccccc1`, the result in assay [1] and in assay [2] was inactive.

In the case of `COC(=O)[C@@]1(Cc2ccc(OC)cc2)[C@H]2c3cc(C(=O)N4CCCC4)n(CCO)c3C[C@H]2CN1C(=O)c1ccccc1`, the outcome in assay [1] and in assay [2] was inactive.

`COC(=O)[C@@]1(Cc2ccccc2)[C@H]2c3cc(C(=O)N(C)C)n(Cc4cc(C)n(C)n4)c3C[C@H]2CN1C(=O)c1ccccc1`: the result in assay [1] and in assay [2] was inactive.

With `COC(=O)[C@@]1(Cc2ccccc2)[C@H]2c3cc(C(=O)N(C)C)n(Cc4ccccn4)c3C[C@H]2CN1C(=O)c1ccccc1`, the compound was called inactive in assay [1] and in assay [2].

With `COC(=O)[C@@]1(Cc2ccc(OC)cc2)[C@H]2c3cc(C(=O)N(C)C)n(Cc4ccc(OC)c(OC)c4)c3C[C@H]2CN1C(=O)c1ccccc1`, the call in assay [1] and in assay [2] was inactive.

For `Cc1ccc(CNC(=O)[C@H](C)[C@@H]2C[C@@]2(C)[C@@H](NC(=O)OCc2ccccc2)c2ccccc2)o1`, the call in assay [1] and in assay [2] was inactive.

On to `COC(=O)[C@@]1(Cc2ccccc2)[C@H]2c3cc(C(=O)N(C)C)n(CCO)c3C[C@H]2CN1C(=O)c1ccccc1`, for which the compound was called inactive in assay [1] and in assay [2].

`Nc1ccccc1C#CCCCCO`: the outcome in assay [1] and in assay [2] was inactive.

With `COC(=O)[C@@]1(Cc2ccc(OC)cc2)[C@H]2c3cc(C(=O)N(C)C)n(Cc4ccccn4)c3C[C@H]2CN1C(=O)c1ccccc1`, the outcome in assay [1] and in assay [2] was inactive.

Turning to `COC(=O)[C@@]1(Cc2ccc(OC)cc2)[C@H]2c3cc(C(=O)N(C)C)n(Cc4cc(F)c(F)c(F)c4)c3C[C@H]2CN1C(=O)c1ccccc1`, the compound was called inactive in assay [1] and in assay [2].
